From PubChem
This is a sample that favours compounds with a hit; in the whole collection about 3.4% have one here.
Env fusion inh: inhibitors of HIV-1 Env-driven cell-cell fusion, primary screen, HeLa-JRFL effector, CEM21 target cells, luciferase; actives 1.1% (n = 360,000); AID 651610, 2012; inhibition, % at 12.3 µM;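 active = mean replicate inhibition score of at least 50 and every replicate individually at or above 50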;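 also: 0% = plate neutral controls and 100% = maraviroc near 300 nM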
MITF TRPM1 HTS: activators of MITF-driven TRPM1 promoter reporter, primary screen, cell-based, SK-MEL-5, luciferase, single point | actives 0.75% (n = 300,000) | AID 588334, 2011 | SK-MEL-5 TRPM1-promoter luciferase, 24 h; % of positive control, neutral wells = 0 | activation, % at 12.5 µM;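 active = mean activation of at least 80% with every replicate also reaching 80%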;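 also: 0% = neutral control wells and 100% = parthenolide positive control wells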
miR-122 sensor: miR-122 Renilla sensor signal increase in Huh7, primary screen, miR-122 inhibitor project, cell-based, single point, plate reader | AID 602342, 2012 | activation (reporter increase), % at 12.5 µM | actives 0.3% (n = 340,000) | Huh7 miR-122 Renilla luciferase sensor, 48 h; neutral wells = 0, positive control = 100;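 active = mean replicate activation score at least 90 and every replicate individually at or above 90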;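 also: higher luciferase means less miR-122 activity so hits act as miR-122 inhibitors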
esBAF inh: Bmi1 luciferase reporter increase in mESCs, primary screen, esBAF inhibitor project, mouse ES cells, Bmi1 luciferase knock-in, single point. reporter increase, % at 12.5 µM. actives 2% (n = 350,000). 24 h; 100% = twice the neutral-well signal; in the data active = activation above about 40%;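 also: 0% = median of the plate's neutral control wells and 100% = double that signal; a rise in the Bmi1 reporter signal indicates esBAF inhibition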
Wnt act: Wnt/beta-catenin pathway activators, primary screen, cell-based, plate reader, single point | Wnt/beta-catenin reporter cell assay, activator | activation, % at 9.35 µM | actives 1.2% (n = 300,000); in the data active = activation above about 30%, passing the limit was not always enough;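 also: 0% = neutral control wells and 100% = positive control wells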
Active calls of the source: *; [ ] = remark or other dose.

Results for O=C(Nc1ccc(F)cc1)N[C@H]1CC[C@H](CCNS(=O)(=O)c2ccccc2F)O[C@@H]1CO ?
Env fusion inh: -8[16.7 µM]; esBAF inh: 3

What do the screens show for `COc1cccc(C#Cc2ccc3c(c2)O[C@@H](CN(C)C)[C@@H](C)CN([C@H](C)CO)S3(=O)=O)c1`?
Env fusion inh: 23[16.7 µM]; miR-122 sensor: 0[16.7 µM]; esBAF inh: -4

What do the screens show for `Cc1ccc(-c2nnc(Oc3cccc(C)c3)c3ccccc23)cc1`?
Env fusion inh: -114; MITF TRPM1 HTS: 41; miR-122 sensor: -4; esBAF inh: 53*; Wnt act: 2

How did CCCc1cc(C(=O)Nc2ccccc2SC)no1 do in these assays?
Env fusion inh: -14; esBAF inh: 51*; Wnt act: -2

What do the screens show for `N#C/C(=C\c1ccccn1)c1nc2ccccc2s1`?
Env fusion inh: -12; MITF TRPM1 HTS: -28; miR-122 sensor: 6; esBAF inh: 33; Wnt act: 7

How did O=C(OCc1cc(=O)n2ccsc2n1)c1ccc(O)cc1O do in these assays?
Env fusion inh: -19; MITF TRPM1 HTS: 54; esBAF inh: 54*; Wnt act: 26

Results for O=C(Nc1nc2cc3c(cc2s1)OCCO3)c1ccc([N+](=O)[O-])o1 ?
Env fusion inh: -89; MITF TRPM1 HTS: -34; miR-122 sensor: -3; esBAF inh: 20; Wnt act: 51*

What do the screens show for `COc1ccc(/C=C/C(=O)NC(=S)N2CCN(c3ccccc3OC)CC2)cc1`?
Env fusion inh: -27; esBAF inh: 77*; Wnt act: 22

How did C/C(=C\C(=S)Nc1ccccc1)Nc1ccc2ccccc2c1 do in these assays?
Env fusion inh: -20; MITF TRPM1 HTS: 14; Wnt act: 52*

What do the screens show for `CCC(=O)Nc1ccc2c(c1)OC[C@H](C)N(CC1CC1)C[C@H](C)[C@H](OC)CN(C)C2=O`?
esBAF inh: -3

How did COc1cccc(Nc2ncnc3c2cnn3-c2cccc(C)c2)c1 do in these assays?
Env fusion inh: -11; miR-122 sensor: 0; esBAF inh: 56*

Results for COc1ccccc1CNC(=O)C[C@H]1C[C@H]2c3cc(NC(=O)c4cccnc4)ccc3O[C@H]2[C@@H](CO)O1 ?
Env fusion inh: -1[16.7 µM]; miR-122 sensor: 0[16.7 µM]; esBAF inh: -1

How did Cc1ccc(SCc2nc(-c3ccncc3)no2)cc1 do in these assays?
MITF TRPM1 HTS: 20; miR-122 sensor: -6; esBAF inh: 18

How did Cc1ccc(NC(=O)CN2CCCC2)cc1 do in these assays?
Env fusion inh: 2; MITF TRPM1 HTS: -10; miR-122 sensor: -4; esBAF inh: 4; Wnt act: 6

What do the screens show for `Cn1ncc([N+](=O)[O-])c1C(=O)Nc1ccc(-c2nc3ccccc3[nH]2)cc1`?
MITF TRPM1 HTS: 49; miR-122 sensor: 8; esBAF inh: 56*

Results for COCCn1c(C)cc(C2=NNC(=NC3CC3)SC2)c1C ?
Env fusion inh: 57*; MITF TRPM1 HTS: -101; Wnt act: -8

Results for COC(=O)CN(c1c(C)cccc1C)S(C)(=O)=O ?
Env fusion inh: 14; MITF TRPM1 HTS: -6; miR-122 sensor: -2; esBAF inh: -1

What do the screens show for `O=C(C[C@@H]1CC[C@@H]2[C@H](COC[C@@H](O)CN2CC2CC2)O1)NCC1CC1`?
miR-122 sensor: 2[16.7 µM]; esBAF inh: -1

What do the screens show for `COc1cc(CNc2ccc3[nH]c(=O)[nH]c3c2)ccc1OCc1ccccc1F`?
Env fusion inh: -9; MITF TRPM1 HTS: 26; miR-122 sensor: -7; esBAF inh: 47*; Wnt act: 0

Results for Cc1cccc(N/C=C/C(=O)c2ccc(Cl)cc2)c1 ?
Env fusion inh: -97; MITF TRPM1 HTS: 72; miR-122 sensor: 2; esBAF inh: 41; Wnt act: 49*

Results for CCCn1c(=O)c(C(=O)Nc2cccc(C)n2)c(O)c2ccccc21 ?
Env fusion inh: -20; MITF TRPM1 HTS: 2; esBAF inh: 50*; Wnt act: 2

Results for COc1ccc(Nc2nc(N)nc(CSc3nccn3C)n2)cc1 ?
Env fusion inh: -5; MITF TRPM1 HTS: 6; Wnt act: 56*

What do the screens show for `CCOc1ccc(NC(=O)Nc2cc(OCC(F)(F)F)cc(OCC(F)(F)F)c2)cc1`?
Env fusion inh: inconclusive; MITF TRPM1 HTS: -21; Wnt act: -5

How did Cc1ccc(NC(=O)c2ccc(F)cc2F)cc1 do in these assays?
Env fusion inh: -180; MITF TRPM1 HTS: 60; miR-122 sensor: -2; esBAF inh: -51; Wnt act: 46*

Results for CCC(=O)Nc1nc2ccc3sc(C)nc3c2s1 ?
Env fusion inh: -60; MITF TRPM1 HTS: 1; Wnt act: 4

Results for Cc1cc(C)c2nc(NCc3ccccc3O)sc2c1 ?
Env fusion inh: -34; MITF TRPM1 HTS: 95*; miR-122 sensor: -4; esBAF inh: 45*; Wnt act: 16

How did CC(C)NC(=O)N(C)C[C@H]1OCCCC[C@H](C)Oc2ccc(NS(=O)(=O)c3cn(C)cn3)cc2C(=O)N([C@@H](C)CO)C[C@@H]1C do in these assays?
Env fusion inh: -19[16.7 µM]; miR-122 sensor: 0[16.7 µM]; esBAF inh: 2

Results for O=C(c1cccc(F)c1)N1C[C@H]2[C@@H](c3ccccc31)[C@@H](CO)N2C(=O)C1CCCCC1 ?
miR-122 sensor: 85[16.7 µM]; esBAF inh: -3

How did O=C(O)c1cc(NN=C2CCN(Cc3ccccc3)CC2)ccc1Cl do in these assays?
Env fusion inh: -23; MITF TRPM1 HTS: 28; miR-122 sensor: -7; esBAF inh: 51*; Wnt act: 1

What do the screens show for `C/C(=C\C(=O)c1ccccc1)Nc1ccc2c(c1)OCO2`?
Env fusion inh: -6; MITF TRPM1 HTS: 60; Wnt act: 8

Results for Cc1cccnc1NC(=O)COc1ccc2oc3c(c2c1)CCCC3 ?
Env fusion inh: inconclusive; MITF TRPM1 HTS: 37; miR-122 sensor: 1; esBAF inh: 8; Wnt act: 3

What do the screens show for `Cc1cc(C)c2nc(N3CCCN(C(=O)c4ccco4)CC3)c(C#N)cc2c1`?
Env fusion inh: 33; miR-122 sensor: -11; esBAF inh: -7

What do the screens show for `Cc1ccc(NC(=O)c2cc(-c3cccc(O)c3)on2)cc1C`?
Env fusion inh: -12; MITF TRPM1 HTS: 55; esBAF inh: 49*; Wnt act: 23

How did Nc1c(C(=O)c2ccc(Br)s2)oc2ccccc12 do in these assays?
Env fusion inh: -132; MITF TRPM1 HTS: 30; miR-122 sensor: 7; esBAF inh: 74*; Wnt act: 35*

What do the screens show for `C/C=C/c1ccc2c(c1)O[C@@H](CN(C)C(=O)NCCC)[C@@H](C)CN([C@@H](C)CO)S2(=O)=O`?
Env fusion inh: 14[16.7 µM]; miR-122 sensor: -2[16.7 µM]; esBAF inh: 2

How did CC(C)C(=O)Nc1cc(S(=O)(=O)Nc2cccc(Cl)c2)ccc1Cl do in these assays?
Env fusion inh: 3; MITF TRPM1 HTS: 1; miR-122 sensor: 256*; Wnt act: 0
